Laboratory results reported in the supplement of paper PMC13380429.

Test system: Vero E6 infected with SARS-CoV-2
Test: inhibition of SARS-CoV-2 cytopathic effect; higher = more antiviral protection, active = above 15
Conditions: 48 h

Measured: inhibition of SARS-CoV-2 cytopathic effect

CC[N+](CC)(CCCNC1=CC(=O)C(NCCC[N+](CC)(CC)Cc2ccccc2)=CC1=O)Cc1ccccc1 [benzoquinonium-dibromide]
inactive: 1 nM -1.79% | 8.33 nM 1.05% | 100 nM -2.22% | 833.33 nM 0.21% | 10000 nM -1.78%

N=C(N)NC(=O)c1cnccn1 [pyrazinoylguanidine]
inactive: 1 nM 0.04% | 8.33 nM -6.78% | 100 nM -2.28% | 833.33 nM -5.59% | 10000 nM -0.5%

CN(C)C/C=C/C(=O)Nc1cc2c(Nc3ccc(F)c(Cl)c3)ncnc2cc1O[C@H]1CCOC1 [afatinib]
inactive: 1 nM -2.03% | 8.33 nM -3.01% | 100 nM -5.33% | 833.33 nM -8.01% | 10000 nM -9.49%

Oc1cccc(Nc2ccc(Nc3cccc(O)c3)nn2)c1 [beta-amyloid-synthesis-inhibitor]
inactive: 1 nM -0.67% | 8.33 nM 1.31% | 100 nM 0.24% | 833.33 nM 1.07% | 10000 nM 4.99%

Cc1[nH]c2ccc(Cl)cc2c1C1=CCNCC1
inactive: 1 nM 0.44% | 8.33 nM 2.01% | 100 nM -0.51% | 833.33 nM 1.48% | 10000 nM 10.1%

C=CC[N+]1([C@H]2C[C@H]3[C@@H]4CC[C@H]5C[C@H](O)[C@@H](N6CCOCC6)C[C@]5(C)[C@H]4CC[C@]3(C)[C@H]2OC(C)=O)CCCC1
inactive: 1 nM -0.55% | 8.33 nM -0.87% | 100 nM 2.36% | 833.33 nM 1.73% | 10000 nM 0.75%

CC(C)[C@H]1c2ccc(F)cc2CC[C@@]1(CCN(C)CCCc1nc2ccccc2[nH]1)OC(=O)C1CC1
inactive: 1 nM 1.78% | 8.33 nM 2.76% | 100 nM 7.24% | 833.33 nM -2.65% | 10000 nM -19.3%

C[C@H](N)Cc1cccc(O)c1 [gepefrine]
inactive: 1 nM 1.14% | 8.33 nM 1.71% | 100 nM 1.51% | 833.33 nM 1.38% | 10000 nM 0.56%

NS(=O)(=O)c1cccc2c1c([N+](=O)[O-])cc1nc(O)c(O)nc12
inactive: 1 nM 2.79% | 8.33 nM 2.79% | 100 nM 2.47% | 833.33 nM 1.7% | 10000 nM -1.01%

CC(C)(C)NC(=O)[C@@H]1CN(Cc2cccnc2)CCN1C[C@@H](O)C[C@@H](Cc1ccccc1)C(=O)N[C@H]1c2ccccc2C[C@H]1O [indinavir]
inactive: 1 nM -3.73% | 8.33 nM -5.87% | 100 nM -9.09% | 833.33 nM -8.27% | 10000 nM -10.5%

O=C(O)C[C@H](O)C(=O)O [malic-acid]
inactive: 1 nM -0.21% | 8.33 nM -2.53% | 100 nM -1.2% | 833.33 nM 3.51% | 10000 nM 1.76%

COc1ccc(-n2c(SCCCN3C(=O)c4cccc5cccc(c45)C3=O)nnc2-c2ccncc2)cc1
inactive: 1 nM -0.26% | 8.33 nM 2.51% | 100 nM -0.79% | 833.33 nM -0.8% | 10000 nM -1.41%

C[N+]1(CCCCC[N+]2(C)CCCC2)CCCC1 [pentolinium]
inactive: 1 nM 2.83% | 8.33 nM 4.75% | 100 nM 5.22% | 833.33 nM 4.57% | 10000 nM 0.64%

CC(C)C(N)C(=O)O (stereo in doubt) [L-valine]
inactive: 1 nM 0.78% | 8.33 nM -0.34% | 100 nM 0.64% | 833.33 nM -0.11% | 10000 nM 1.66%

O=C(CC12CC3CC(CC(C3)C1)C2)Nc1cccc2nc(NCCNCCO)ccc12
inactive: 1 nM 3.46% | 8.33 nM 8.07% | 100 nM 0.57% | 833.33 nM 4.43% | 10000 nM 4.98%

COc1ccc2cc(C(C)C(=O)Oc3ccc(C(N)=S)cc3)ccc2c1 (stereo not given)
inactive: 1 nM -0.75% | 8.33 nM 0.03% | 100 nM -0.37% | 833.33 nM 0.55% | 10000 nM 4.55%

c1cnc2cc3c(cc2n1)[C@@H]1CNC[C@H]3C1 [varenicline]
inactive: 1 nM 1.15% | 8.33 nM 1.67% | 100 nM -1.63% | 833.33 nM -1.66% | 10000 nM 3.97%

COc1cc2c(cc1O)C(CCc1ccc(Cl)cc1)N(C)CC2 (stereo not given)
inactive: 1 nM 0.21% | 8.33 nM 2.27% | 100 nM 0.29% | 833.33 nM 0% | 10000 nM 0.49%

NCCC(O)(P(=O)(O)O)P(=O)(O)O [pamidronate]
inactive: 1 nM -0.49% | 8.33 nM 2.17% | 100 nM -0.58% | 833.33 nM -3.14% | 10000 nM -1.25%
